A selection: hits, their analogues and other compounds. The true share with any hit is near 3%.
Nrf2 ARE act = qHTS of Nrf2 Activators | AREc32 ARE-luciferase reporter (MCF7-derived line), luminescence, 24 h | Potency, µM (highest dose often 46.1 µM), inactives show at the top dose activation, hits mostly activators | actives 0.31% (n = 410,000); note: % of control where 0% means no effect; nearly all actives have a fitted effect of over 65% in size
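Luciferase luminescence (Steady-Glo, 30 min at room temperature) served as the read-out of ARE activation in AREc32 cells treated with compounds for 24 hr at 37 deg C.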
rTrxR1 inhibitor = qHTS Assay for Inhibitors of Mammalian Selenoprotein Thioredoxin Reductase 1 (TrxR1): qHTS | Thioredoxin reductase 1, cytoplasmic (Rattus norvegicus), O89049 | recombinant rTrxR1, NADPH fluorescence consumption, selenite substrate | Potency, µM (doses to about 114 µM), inactives show at the top dose activity change, negative = inhibition, most hits filed as inhibitors | actives 1% (n = 390,000); note: % is set by controls: 0 for no effect and ±100 for the full control effect; nearly all actives have a fitted effect of over 65% in size
Target sequence (O89049 whole entry, looked up): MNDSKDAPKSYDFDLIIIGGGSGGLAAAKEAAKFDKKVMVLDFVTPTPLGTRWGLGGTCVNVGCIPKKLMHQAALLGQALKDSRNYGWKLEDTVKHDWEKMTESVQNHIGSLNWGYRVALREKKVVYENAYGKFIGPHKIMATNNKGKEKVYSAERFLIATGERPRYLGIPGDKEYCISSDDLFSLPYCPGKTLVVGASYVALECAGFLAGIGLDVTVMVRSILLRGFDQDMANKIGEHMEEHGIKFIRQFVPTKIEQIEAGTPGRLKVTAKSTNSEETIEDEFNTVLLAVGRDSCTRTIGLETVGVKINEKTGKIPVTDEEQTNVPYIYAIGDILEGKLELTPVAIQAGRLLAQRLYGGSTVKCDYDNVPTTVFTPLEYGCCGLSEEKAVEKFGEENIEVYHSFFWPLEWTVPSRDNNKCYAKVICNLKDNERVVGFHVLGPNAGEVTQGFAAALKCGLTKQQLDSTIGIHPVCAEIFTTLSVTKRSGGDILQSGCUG
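Rat TrxR1 (90 nM in the dispensed reagent) was pre-reduced with 400 uM NADPH for 5 min at room temperature, then incubated with compound for 15 min. After 400 uM selenite was added, NADPH fluorescence (Ex 340/Em 450 nm) was followed for 8 min.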
TrxR1 substrate = qHTS Assay for Substrates of Mammalian Selenoprotein Thioredoxin Reductase 1 (TrxR1): qHTS; Thioredoxin reductase 1, cytoplasmic (Rattus norvegicus), O89049; purified TrxR1 substrate turnover, NADPH consumption readout; Potency, µM (highest dose often 114 µM), inactives show at the top dose activity change, negative = substrate turnover; actives 0.01% (n = 390,000); note: % is set by controls: 0 for no effect and ±100 for the full control effect; nearly all actives have a fitted effect of over 50% in size
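Rat TrxR1, dispensed at 90 nM, was prereduced with 400 uM NADPH (final) for 5 min at ~22 deg C, then incubated with compound 15 min before 400 uM selenite. A first-read NADPH fluorescence drop versus no-compound background flagged substrates.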
A549 viability = Nrf2 qHTS screen for inhibitors: counterscreen for cytotoxicity; actives 0.16% (n = 390,000); A549 ARE-Fluc cells, CellTiter-Fluor viability, 18-24 h; Potency, µM (titrated, usually from 46 µM), without a hit: at the top dose activity change, negative = cytotoxicity, most hits filed as inhibitors; note: % is set by controls: 0 for no effect and ±100 for the full control effect
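A549 ARE_Fluc cells in 5% FBS OPTI-MEM were exposed to compounds in concentration-response for 18-24 h at 37 deg C. Viability was read by CellTiter-Fluor fluorescence (Ex 405/Em 525) after 30 min, before the luciferase read.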
GALK inh = qHTS Assay for Inhibitors of Human Galactokinase (GALK) | P51570 | Purified GALK, Kinase-Glo residual ATP luminescence | Potency, µM (top dose mostly 57.5 µM), for the others: at the top dose activity change, negative = inhibition, most hits filed as inhibitors | actives 0.007% (n = 270,000); note: % is set by controls: 0 for no effect and ±100 for the full control effect
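Galactose (100 uM) and ATP (35 uM) were turned over by 5 nM GALK for 1 h at RT. Kinase-Glo Plus then converted the remaining ATP into a luminescent signal.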
Nrf2 block = Nrf2 qHTS screen for inhibitors | A549 ARE-Fluc reporter, luciferase luminescence, 18-24 h | Potency, µM (highest dose often 46 µM), for inactives: at the top dose activity change, negative = inhibition, usual class: inhibitors | actives 2.1% (n = 360,000); note: % is set by controls: 0 for no effect and ±100 for the full control effect; nearly all actives have a fitted effect of over 60% in size
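A549 ARE_Fluc cells (5000/well, 5% FBS OPTI-MEM) pre-incubated 2 h, then treated with compounds 18-24 h at 37C/5% CO2 in concentration-response. CellTiter-Fluor viability read first; BugLite luciferase luminescence after 15 min at room temperature gives Nrf2 activity.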
* marks the source's active call; other numbers are inactive results; ? = inconclusive; . = no result given; [ ] = dose if it differs, or a comment. Calls come from the whole dose curve; as a rule, active = well fitted curve in the direction sought with a large enough effect; inconclusive = small, poorly fitted or top-dose-only effect, or another doubt; inactive = no such curve, though single readings can be large; an effect the other way counts as inactive or inconclusive. Potency is the fitted concentration of half-maximal effect.

SMILES | Nrf2 ARE act | rTrxR1 inhibitor | TrxR1 substrate | A549 viability | GALK inh | Nrf2 block
CC1CN(S(=O)(=O)c2ccc(C(=O)Nc3nc(-c4cc5ccccc5o4)cs3)cc2)CC(C)O1 (centres undefined) | 0% | 21% | 32% | 7.3µM* | -2% | 3.7µM*
CN(C)c1ccc(-c2cc[nH]c(=O)c2N)cc1 | . | . | . | -10% | . | 15%
COc1cc(NC(=O)CC(c2cccs2)N2Cc3ccccc3C2=O)cc(OC)c1OC (centres undefined) | 1% | -3% | 2% | 0% | . | 18%
CCOC(=O)c1ccc(N2C(=O)c3[nH]nc(-c4ccccc4)c3C2c2ccc(CC)cc2)cc1 (centres undefined) | -1% | 20% | -5% | ? | . | 18µM*
Cc1ccc(C)c(NC(=S)NC(NC(=O)Cc2cccc3ccccc23)C(Cl)(Cl)Cl)c1 (centres undefined) | 25% | 13% | -2% | 21µM* | 3% | 21µM*
O=c1ccncn1C1OC(CO)C(O)C1O (centres undefined) | 2% | -20%[11.4 µM] | 0%[11.4 µM] | -5% | . | 11%
CCCc1cc(=O)[nH]c(SCC(=O)NC(=O)OCC)n1 | 0% | 33%[57.1 µM] | 8%[57.1 µM] | -1% | 0% | 6%
O=C(Oc1oc(-c2ccco2)nc1C=Nc1ccccc1)c1ccoc1 | ? | 3.5µM* | 10% | -2% | 10% | 9%
O=C(O)c1c2c(nc3ccccc13)CCCC2 | . | 8%[0.0914 µM] | 8%[0.0914 µM] | . | . | .
COc1ccc(C(=O)C[n+]2ccc(N(C)C)cc2)cc1 | -1% | 11%[11.4 µM] | 7%[11.4 µM] | -11% | -1% | 21µM*
Cc1cc(NC(=O)c2noc3c2CCCC3)nn1Cc1ccc(Cl)cc1 | 4% | 30% | -2% | -12% | -1% | 23µM*
CCc1ccc(-c2cc(C)no2)cc1S(=O)(=O)NCCN1CCC(C)CC1 | 0% | 6% | 2% | 8% | -3% | 0%
COc1ccc(OC)c(NS(=O)(=O)c2cc3c(cc2Cl)N(C(C)=O)CCO3)c1 | 0% | 18µM* | 9%[11.4 µM] | 15% | . | ?
CCCCCCCN1C(Nc2ccccc2)=NC[C@@H]1Cc1ccccc1 | 0% | 11% | 1% | -8% | . | 5%
Cn1c(=O)c([N+](=O)[O-])c(-n2ccnc2)c2ccccc21 | -3% | 10µM* | 11%[57.1 µM] | ? | -2% | ?
COc1ccc(OCC(=O)Nc2ccc(N3CCN(C(=O)c4ccco4)CC3)cc2)cc1 | 0% | -2%[57.1 µM] | 3% | -4% | -1% | ?
Cc1ccc(S(=O)(=O)N2CCN(CCc3ccccc3)CC2)c(C)c1 | 2% | 18% | 5%[57.1 µM] | -2% | . | 18µM*
O=C(/C=C/c1ccco1)NC(=S)Nc1ccccc1O | 26% | -8%[57.1 µM] | -2% | 3% | -3% | ?
CCN(Cc1ccccc1)S(=O)(=O)c1ccc(C(=O)Nc2nnc(-c3ccccc3OC)o2)cc1 | 0% | ? | -10%[11.4 µM] | -22% | 0% | 13µM*
COc1ccc(NS(=O)(=O)c2c(C)cc(C)cc2C)cc1 | 0% | 2% | -10% | ? | 0% | 21µM*
Cc1ccc2occ(/C=N/NC(=O)[C@@H](N)Cc3ccccc3)c(=O)c2c1 | 1% | 15%[57.1 µM] | 1%[57.1 µM] | -4% | . | 4%
Cc1sc(NC(=O)c2ccccc2F)c(CN2CCCCC2C)c1C (centres undefined) | 13µM* | -29% | 0% | -2% | 1% | ?
CCCCCCn1nc(C(=O)OCC(=O)c2c(N)n(C)c(=O)n(C)c2=O)c2ccccc2c1=O | -1% | 9% | -2% | -4% | 1% | 23µM*
O=C(O)/C=C/C(=O)Nc1ccccc1C(=O)Nc1ccccc1 | 13% | 40µM* | -2% | -21% | 0% | -10%
CCN(CC)CCNC(=O)c1cc2cc3ccc(OC)cc3nc2o1 | 2% | 133% | 736% | 1% | 2% | 7%
Cc1ccc(/C=C2\SC(=S)N(CC(=O)Nc3cccnc3)C2=O)cc1 | 2% | 2%[57.1 µM] | -1%[57.1 µM] | 1% | 1% | -14%
Cc1cc(C)cc(NC(=O)CSc2nnc(CNC(=O)c3c(F)cccc3Cl)o2)c1 | 5% | 5% | 1% | 0% | . | ?

Screens (PubChem BioAssay)
